Experimental data taken from PubChem BioAssay (NCI).
Compounds without any hit were thinned out: in the full panel of roughly 83,000, 20% have a hit.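 Single-concentration screen, 48 h exposure, 96-well plates. Endpoint: percent growth. Below 10 = active.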 Active and inactive are the calls of the source.

Columns and labels:
Assay in all cases: NCI-60 one-dose screen, 48 h (100 = growth as untreated, 0 = no growth, -100 = all killed)
Settings in all cases: 10 µM
NCI-H23 lung = tested on: NCI-H23 lung
NCI-H226 lung = tested on: NCI-H226 lung
NCI-H322M lung = tested on: NCI-H322M lung
HOP-62 NSCLC = tested on: HOP-62 NSCLC
NCI-H460 lung = tested on: NCI-H460 lung
NCI-H522 lung = tested on: NCI-H522 lung
A549/ATCC NSCLC = tested on: A549/ATCC NSCLC
786-0 renal = tested on: 786-0 renal
COLO 205 colon = tested on: COLO 205 colon
DU-145 prostate = tested on: DU-145 prostate

Measured: growth

c1ccc(CP(Cc2ccccc2)c2ccccc2)cc1
inactive: NCI-H23 lung 97.9% | NCI-H226 lung 105% | NCI-H322M lung 87.3% | HOP-62 NSCLC 99.4% | NCI-H460 lung 112% | NCI-H522 lung 83.1% | A549/ATCC NSCLC 97% | 786-0 renal 93.5% | COLO 205 colon 106% | DU-145 prostate 113%

Clc1ccccc1N=Cc1ccc2c(c1)OCO2
inactive: NCI-H23 lung 108% | NCI-H226 lung 105% | NCI-H322M lung 110% | HOP-62 NSCLC 110% | NCI-H460 lung 116% | NCI-H522 lung 80.3% | A549/ATCC NSCLC 98.2% | 786-0 renal 104% | COLO 205 colon 109% | DU-145 prostate 112%

FC(F)(F)c1ccc2nc(-c3nc(-c4ccccc4)n4ccccc34)[nH]c2c1
inactive: NCI-H23 lung 78.9% | NCI-H226 lung 99.4% | NCI-H322M lung 55% | HOP-62 NSCLC 110% | NCI-H460 lung 59.4% | NCI-H522 lung 68.3% | A549/ATCC NSCLC 49.5% | 786-0 renal 40.2% | COLO 205 colon 58.9% | DU-145 prostate 68.7%

COc1ccc(-c2nn(-c3cccc(NC(=O)Nc4cc(C(F)(F)F)cc(C(F)(F)F)c4)c3)cc2-c2ccncc2)cc1Cl
active: NCI-H23 lung 5.1% | NCI-H322M lung 4.66% | HOP-62 NSCLC 3.91% | NCI-H460 lung -3.36% | NCI-H522 lung -30% | A549/ATCC NSCLC 0.691% | 786-0 renal -12.8% | COLO 205 colon -88.9%
inactive: NCI-H226 lung 24.2% | DU-145 prostate 17.6%

CC(=O)N(C)c1ccc(Nc2ccc(Nc3ccc(N(C)C(C)=O)cc3)c3c2C(=O)c2ccccc2C3=O)cc1
inactive: NCI-H23 lung 87.3% | NCI-H226 lung 84.2% | NCI-H322M lung 75.4% | HOP-62 NSCLC 75.2% | NCI-H460 lung 64.9% | NCI-H522 lung 53.8% | A549/ATCC NSCLC 63.5% | 786-0 renal 78.7% | COLO 205 colon 70.6% | DU-145 prostate 91.2%

COc1ccc2c(c1)-c1c(c3cc(OC)ccc3n(CCN(C)C)c1=O)C2=O
inactive: NCI-H226 lung 22% | HOP-62 NSCLC 15.3% | 786-0 renal 32.3% | COLO 205 colon 14.7%
active: NCI-H23 lung 7.11% | NCI-H322M lung -14.4% | NCI-H460 lung -4.73% | NCI-H522 lung -11.5% | A549/ATCC NSCLC -18.7% | DU-145 prostate 5.1%

O=C(O)c1ccc(P(=O)(O)O)c([N+](=O)[O-])c1
inactive: NCI-H23 lung 115% | NCI-H226 lung 94.4% | NCI-H322M lung 102% | HOP-62 NSCLC 101% | NCI-H460 lung 103% | NCI-H522 lung 99.1% | A549/ATCC NSCLC 93% | 786-0 renal 110% | COLO 205 colon 112% | DU-145 prostate 108%

O=C(Nc1ccncc1)C(=O)c1cn(S(=O)(=O)c2cccc(Cl)c2)c2ccccc12
inactive: NCI-H23 lung 54.2% | NCI-H226 lung 77.9% | NCI-H322M lung 102% | HOP-62 NSCLC 79.3% | NCI-H460 lung 82.2% | NCI-H522 lung 32.1% | A549/ATCC NSCLC 75.5% | 786-0 renal 72.8% | COLO 205 colon 117% | DU-145 prostate 83.9%

CC(C)(C)c1cc(Br)cc(C(C)(C)C)c1O
inactive: NCI-H23 lung 107% | NCI-H226 lung 97.5% | NCI-H322M lung 96.7% | HOP-62 NSCLC 120% | NCI-H460 lung 117% | NCI-H522 lung 115% | A549/ATCC NSCLC 91.1% | 786-0 renal 103% | COLO 205 colon 113% | DU-145 prostate 113%

COc1cc2cc3c(nc2cc1OC)CCN3Cc1ccc(NC(=O)c2ccc(Cl)c(C(F)(F)F)c2)cc1
inactive: NCI-H23 lung 99.7% | NCI-H226 lung 71.2% | NCI-H322M lung 84.9% | HOP-62 NSCLC 105% | NCI-H460 lung 107% | NCI-H522 lung 86.6% | A549/ATCC NSCLC 97% | 786-0 renal 105% | COLO 205 colon 109% | DU-145 prostate 117%

Cn1c(N)c(N=Nc2ccc(S(=O)(=O)Nc3nccs3)cc2)c(=O)n(C)c1=O
inactive: NCI-H23 lung 94% | NCI-H226 lung 104% | NCI-H322M lung 92.9% | HOP-62 NSCLC 105% | NCI-H460 lung 109% | NCI-H522 lung 82.2% | A549/ATCC NSCLC 105% | 786-0 renal 98.1% | COLO 205 colon 105% | DU-145 prostate 106%

Nc1cc2c(cc1Cl)-c1ccc([N+](=O)[O-])cc1/C2=N\O
inactive: NCI-H23 lung 83.4% | NCI-H226 lung 93.3% | NCI-H322M lung 50.1% | HOP-62 NSCLC 111% | NCI-H460 lung 48.8% | NCI-H522 lung 69.8% | A549/ATCC NSCLC 59.2% | 786-0 renal 90.8% | COLO 205 colon 109% | DU-145 prostate 63%

O=C(N/N=C/c1cc2ccccc2c2ccccc12)c1cc(O)c(O)c(O)c1
inactive: NCI-H23 lung 70.2% | NCI-H226 lung 95.6% | NCI-H322M lung 74.6% | HOP-62 NSCLC 54.5% | NCI-H460 lung 88.1% | A549/ATCC NSCLC 94.4% | 786-0 renal 82.6% | COLO 205 colon 72.7% | DU-145 prostate 75.8%
active: NCI-H522 lung -41.3%

O=[N+]([O-])c1ccc(N/N=C/c2cccc3ccccc23)nc1
inactive: NCI-H23 lung 102% | NCI-H226 lung 121% | NCI-H322M lung 105% | HOP-62 NSCLC 110% | NCI-H460 lung 117% | NCI-H522 lung 84.8% | A549/ATCC NSCLC 92.4% | 786-0 renal 99.2% | COLO 205 colon 102% | DU-145 prostate 124%

CCCCCCCCCCCCCCCCCCOCC(COCCOCC[N+]1(CCCCCC(=O)[O-])CCCC1)Oc1ncccn1 (stereo not given)
active: COLO 205 colon -17.2%
inactive: NCI-H23 lung 46.5% | NCI-H226 lung 56% | NCI-H322M lung 101% | HOP-62 NSCLC 21.3% | NCI-H460 lung 23.7% | NCI-H522 lung 12.9% | A549/ATCC NSCLC 51.2% | 786-0 renal 52.8% | DU-145 prostate 77.6%

C#Cc1ccc(-n2c(/C=C/c3ccc4ccccc4c3)nc3ncccc3c2=O)cc1
active: NCI-H522 lung 8.75%
inactive: NCI-H23 lung 67.5% | NCI-H226 lung 13.2% | NCI-H322M lung 71.9% | HOP-62 NSCLC 63% | NCI-H460 lung 39% | A549/ATCC NSCLC 34% | 786-0 renal 54.3% | COLO 205 colon 26% | DU-145 prostate 60.1%

Clc1ccc(Sc2nc(NC3CC3)nc(Sc3ccc(Cl)cc3)n2)cc1
inactive: NCI-H23 lung 81% | NCI-H226 lung 83.4% | NCI-H322M lung 86.7% | HOP-62 NSCLC 102% | NCI-H460 lung 89.3% | NCI-H522 lung 59.1% | A549/ATCC NSCLC 80.9% | 786-0 renal 87.5% | COLO 205 colon 74% | DU-145 prostate 92.8%

COC(=O)C1=NNC(=S)N(c2cc(C)[nH]n2)C(=O)C1
inactive: NCI-H23 lung 99.1% | NCI-H226 lung 99.7% | NCI-H322M lung 94.5% | HOP-62 NSCLC 115% | NCI-H460 lung 111% | NCI-H522 lung 103% | A549/ATCC NSCLC 106% | 786-0 renal 96.9% | COLO 205 colon 116% | DU-145 prostate 107%

COc1cc(-c2cc(C(=O)N3CCN(C(=O)c4ccccc4NCc4ccco4)CC3)nc3cc(-c4ccccc4)nn23)cc(OC)c1OC
active: NCI-H460 lung 7.61% | NCI-H522 lung -6.6% | COLO 205 colon -16.7% | DU-145 prostate 2.04%
inactive: NCI-H23 lung 56.7% | NCI-H226 lung 57% | NCI-H322M lung 13.5% | HOP-62 NSCLC 45.2% | A549/ATCC NSCLC 24.6% | 786-0 renal 31.6%

COc1ccc(-c2ccc3cc(C(=O)Nc4ccc(O)c(C(=O)/C=C/c5cc(OC)c(OC)c(OC)c5)c4)ccc3c2)cc1
inactive: NCI-H23 lung 94.3% | NCI-H226 lung 82.5% | NCI-H322M lung 100% | HOP-62 NSCLC 114% | NCI-H460 lung 95.9% | NCI-H522 lung 87.7% | A549/ATCC NSCLC 92.6% | 786-0 renal 102% | COLO 205 colon 109% | DU-145 prostate 102%

O=[P@@]1(c2ccccc2)O[C@H](COCc2ccccc2)[C@@H](OCc2ccccc2)[C@H](OCc2ccccc2)[C@H]1O
active: HOP-62 NSCLC 7.83%
inactive: NCI-H23 lung 64.4% | NCI-H226 lung 59% | NCI-H322M lung 86.9% | NCI-H460 lung 74.7% | NCI-H522 lung 42.2% | A549/ATCC NSCLC 83.3% | 786-0 renal 65.3% | COLO 205 colon 118% | DU-145 prostate 90.6%

Cc1ccc(C)c(C(O)(c2cc(C)ccc2C)C2(O)CCCCC2)c1
inactive: NCI-H23 lung 88.5% | NCI-H226 lung 82.7% | NCI-H322M lung 104% | HOP-62 NSCLC 112% | NCI-H460 lung 95.7% | NCI-H522 lung 61.4% | A549/ATCC NSCLC 92.9% | 786-0 renal 90.6% | COLO 205 colon 96.7% | DU-145 prostate 104%

CN(C)N=Nc1nn(C(=O)Nc2ccc(Cc3ccccc3)cc2)c2ccccc12
active: COLO 205 colon -53.4%
inactive: NCI-H23 lung 61% | NCI-H226 lung 69.2% | NCI-H322M lung 81.3% | HOP-62 NSCLC 70.6% | NCI-H460 lung 11.4% | NCI-H522 lung 42.3% | A549/ATCC NSCLC 31.5% | 786-0 renal 49.9% | DU-145 prostate 60.8%

COc1cc(C)ccc1C(=O)c1ccc(C)cc1OC
inactive: NCI-H23 lung 48.6% | NCI-H226 lung 62.9% | NCI-H322M lung 44.5% | HOP-62 NSCLC 27.7% | A549/ATCC NSCLC 26.9% | 786-0 renal 48.7%
active: NCI-H460 lung 5.93% | NCI-H522 lung -6.71% | COLO 205 colon -24.9% | DU-145 prostate 0.538%

O=C1C(c2ccccc2)C2C=CC(C2)N1O (stereo not given)
inactive: NCI-H23 lung 105% | NCI-H226 lung 101% | NCI-H322M lung 102% | HOP-62 NSCLC 105% | NCI-H460 lung 111% | NCI-H522 lung 96.4% | A549/ATCC NSCLC 112% | 786-0 renal 102% | COLO 205 colon 104% | DU-145 prostate 114%

O=C1/C(=C\c2ccc(F)cc2)CN(C(=O)c2ccccc2)C/C1=C\c1ccc(F)cc1
active: NCI-H522 lung -8.75%
inactive: NCI-H23 lung 61.8% | NCI-H226 lung 36.6% | NCI-H322M lung 73.6% | HOP-62 NSCLC 53.3% | NCI-H460 lung 58% | A549/ATCC NSCLC 49.2% | 786-0 renal 33.6% | COLO 205 colon 50.9% | DU-145 prostate 31.7%

N#CSCC1CC(O)(c2ccccc2)CC(c2ccc(Cl)cc2)O1 (stereo not given)
active: NCI-H522 lung 4.64%
inactive: NCI-H23 lung 35.6% | NCI-H226 lung 89.3% | NCI-H322M lung 52.4% | HOP-62 NSCLC 75.1% | NCI-H460 lung 37.2% | A549/ATCC NSCLC 68.5% | 786-0 renal 37% | COLO 205 colon 59.2% | DU-145 prostate 33%
